The supplement of paper PMC10849652
About 7,900 targets were measured; listed, in parts, are those with a hit and a random draw of the rest. About 0.6% of all pairs of compound and target were hits. Values without a mark were called inactive.

Assays:
Assay in all cases: log2 fold change, soluble protein after heating vs DMSO (PISA); higher = thermal stabilisation; K562 cells, 10 uM, 30 min; active = over 0.2 and 3.5 SD of the protein, either way, in both replicates (recomputed)
[1] = compound: CC[C@@H]1C(=O)N(C)c2cnc(Nc3ccc(C(=O)NC4CCN(C)CC4)cc3OC)nc2N1C1CCCC1
Procedure, shortened: (§1)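 For each measurement, 10 μM compound was applied for 30 min to K562 cells at 2×10^6 cells/mL. Aliquots were heated for 3 min across 48°C-58°C, pooled, and extracted in PBS with 0.5% NP-40 at 4°C; the supernatant after 21,000xg for 90 min was soluble protein. This was quantified by TMTpro 16plex LC-MS/MS with channel sums equalised, and thermal stability was reported relative to control samples from duplicates, on a log2 fold-change scale.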

volasertib = compound: CC[C@@H]1C(=O)N(C)c2cnc(Nc3ccc(C(=O)N[C@H]4CC[C@H](N5CCN(CC6CC6)CC5)CC4)cc3OC)nc2N1C(C)C [volasertib]
Procedure, shortened: as §1

[2] = compound: CC[C@H](C)N1C=C(C2=C(C=C(C=C21)C3=CN=C(C=C3)N4CCNCC4)C(=O)NCC5=C(C=C(NC5=O)C)C)C
Procedure, shortened: as §1

epoxomicin = compound: CC[C@H](C)[C@@H](C(=O)N[C@@H]([C@@H](C)O)C(=O)N[C@@H](CC(C)C)C(=O)[C@]1(CO1)C)NC(=O)[C@H]([C@@H](C)CC)N(C)C(=O)C [epoxomicin]
Procedure, shortened: as §1

[3] = compound: CCn1c(C(=O)N(C2CC2)C2CC2)cc2c3c(ncn3C)c(Nc3cc(C)n(C)n3)nc21
Procedure, shortened: as §1

[4] = compound: CCn1cc(-c2ccnc3[nH]c(-c4cccc(CN(C)C)c4)cc23)c(-c2ccc(NC(=O)N(C)C)cc2)n1
Procedure, shortened: as §1

[5] = compound: CN(C)CC(=O)Nc1ccc2[nH]c(=O)c3ccccc3c2c1
Procedure, shortened: as §1

rosiglitazone = compound: CN(CCOC1=CC=C(C=C1)C[C@H]2C(=O)NC(=O)S2)C3=CC=CC=N3 (racemic) [rosiglitazone]
Procedure, shortened: as §1

[6] = compound: CN1C2=C(C3=C1C(=O)N(N=C3)CC4=CC(=CC=C4)N)SC(=C2)S(=O)C
Procedure, shortened: as §1

[7] = compound: CN1CCC(CNc2ccc3ncc(-c4cccc(OC(F)(F)F)c4)n3n2)CC1
Procedure, shortened: as §1

saracatinib = compound: CN1CCN(CCOc2cc(OC3CCOCC3)c3c(Nc4c(Cl)ccc5c4OCO5)ncnc3c2)CC1 [saracatinib]
Procedure, shortened: as §1

sotrastaurin = compound: CN1CCN(c2nc(C3=C(c4c[nH]c5ccccc45)C(=O)NC3=O)c3ccccc3n2)CC1 [sotrastaurin]
Procedure, shortened: as §1

alvocidib = compound: CN1CC[C@H](c2c(O)cc(O)c3c(=O)cc(-c4ccccc4Cl)oc23)[C@H](O)C1 [alvocidib]
Procedure, shortened: as §1

Tubastatin A = compound: CN1CCc2c(c3ccccc3n2Cc2ccc(C(=O)NO)cc2)C1 [Tubastatin A]
Procedure, shortened: as §1

[8] = compound: CNC(=O)C1=CC=CC=C1NC2=NC(=NC=C2Cl)NC3=C(C=C(C=C3)N4CCOCC4)OC
Procedure, shortened: as §1

defactinib = compound: CNC(=O)c1ccc(Nc2ncc(C(F)(F)F)c(NCc3nccnc3N(C)S(C)(=O)=O)n2)cc1 [defactinib]
Procedure, shortened: as §1

rucaparib = compound: CNCc1ccc(-c2[nH]c3cc(F)cc4c3c2CCNC4=O)cc1 [rucaparib]
Procedure, shortened: as §1

[9] = compound: CNc1nc(-c2ccc3c(N)n[nH]c3c2)cc(N2C[C@@H](C(=O)NC3CCCCC3)CC[C@H]2C)n1
Procedure, shortened: as §1

encorafenib = compound: COC(=O)N[C@@H](C)CNc1nccc(-c2cn(C(C)C)nc2-c2cc(Cl)cc(NS(C)(=O)=O)c2F)n1 [encorafenib]
Procedure, shortened: as §1

[10] = compound: COC(=O)[C@H](CCSC)NC(=O)C1=C(C=C(C=C1)NC[C@H](CS)N)C2=CC=CC=C2
Procedure, shortened: as §1

UniProt Q92917, sequence (Q92917 whole entry, looked up): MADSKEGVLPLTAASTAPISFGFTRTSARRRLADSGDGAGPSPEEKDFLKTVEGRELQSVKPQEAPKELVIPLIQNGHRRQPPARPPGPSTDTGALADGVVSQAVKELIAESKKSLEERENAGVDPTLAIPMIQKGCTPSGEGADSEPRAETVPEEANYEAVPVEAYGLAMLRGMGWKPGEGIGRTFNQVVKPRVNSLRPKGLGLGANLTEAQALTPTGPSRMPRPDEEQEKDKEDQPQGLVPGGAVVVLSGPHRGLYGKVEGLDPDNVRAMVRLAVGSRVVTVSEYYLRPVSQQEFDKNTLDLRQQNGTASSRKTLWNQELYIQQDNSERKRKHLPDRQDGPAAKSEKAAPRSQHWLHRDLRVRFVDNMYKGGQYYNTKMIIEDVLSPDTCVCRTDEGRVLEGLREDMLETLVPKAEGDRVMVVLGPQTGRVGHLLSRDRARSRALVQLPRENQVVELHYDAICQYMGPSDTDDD
UniProt Q8N2G8, sequence (Q8N2G8 whole entry, looked up): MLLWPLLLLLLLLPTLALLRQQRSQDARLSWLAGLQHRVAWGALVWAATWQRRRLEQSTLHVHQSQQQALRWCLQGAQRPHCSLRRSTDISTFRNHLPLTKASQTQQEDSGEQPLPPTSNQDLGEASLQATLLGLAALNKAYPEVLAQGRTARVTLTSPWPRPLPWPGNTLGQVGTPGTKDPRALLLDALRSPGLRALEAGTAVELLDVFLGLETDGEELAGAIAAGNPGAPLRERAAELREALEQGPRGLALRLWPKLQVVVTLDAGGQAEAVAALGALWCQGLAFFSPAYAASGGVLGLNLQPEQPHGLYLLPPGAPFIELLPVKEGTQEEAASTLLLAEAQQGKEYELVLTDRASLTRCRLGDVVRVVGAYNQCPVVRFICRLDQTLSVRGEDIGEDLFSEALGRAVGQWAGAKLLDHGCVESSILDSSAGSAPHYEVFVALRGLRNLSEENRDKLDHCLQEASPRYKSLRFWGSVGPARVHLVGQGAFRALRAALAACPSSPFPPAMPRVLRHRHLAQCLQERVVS
UniProt Q9UBN7, sequence (Q9UBN7 whole entry, looked up): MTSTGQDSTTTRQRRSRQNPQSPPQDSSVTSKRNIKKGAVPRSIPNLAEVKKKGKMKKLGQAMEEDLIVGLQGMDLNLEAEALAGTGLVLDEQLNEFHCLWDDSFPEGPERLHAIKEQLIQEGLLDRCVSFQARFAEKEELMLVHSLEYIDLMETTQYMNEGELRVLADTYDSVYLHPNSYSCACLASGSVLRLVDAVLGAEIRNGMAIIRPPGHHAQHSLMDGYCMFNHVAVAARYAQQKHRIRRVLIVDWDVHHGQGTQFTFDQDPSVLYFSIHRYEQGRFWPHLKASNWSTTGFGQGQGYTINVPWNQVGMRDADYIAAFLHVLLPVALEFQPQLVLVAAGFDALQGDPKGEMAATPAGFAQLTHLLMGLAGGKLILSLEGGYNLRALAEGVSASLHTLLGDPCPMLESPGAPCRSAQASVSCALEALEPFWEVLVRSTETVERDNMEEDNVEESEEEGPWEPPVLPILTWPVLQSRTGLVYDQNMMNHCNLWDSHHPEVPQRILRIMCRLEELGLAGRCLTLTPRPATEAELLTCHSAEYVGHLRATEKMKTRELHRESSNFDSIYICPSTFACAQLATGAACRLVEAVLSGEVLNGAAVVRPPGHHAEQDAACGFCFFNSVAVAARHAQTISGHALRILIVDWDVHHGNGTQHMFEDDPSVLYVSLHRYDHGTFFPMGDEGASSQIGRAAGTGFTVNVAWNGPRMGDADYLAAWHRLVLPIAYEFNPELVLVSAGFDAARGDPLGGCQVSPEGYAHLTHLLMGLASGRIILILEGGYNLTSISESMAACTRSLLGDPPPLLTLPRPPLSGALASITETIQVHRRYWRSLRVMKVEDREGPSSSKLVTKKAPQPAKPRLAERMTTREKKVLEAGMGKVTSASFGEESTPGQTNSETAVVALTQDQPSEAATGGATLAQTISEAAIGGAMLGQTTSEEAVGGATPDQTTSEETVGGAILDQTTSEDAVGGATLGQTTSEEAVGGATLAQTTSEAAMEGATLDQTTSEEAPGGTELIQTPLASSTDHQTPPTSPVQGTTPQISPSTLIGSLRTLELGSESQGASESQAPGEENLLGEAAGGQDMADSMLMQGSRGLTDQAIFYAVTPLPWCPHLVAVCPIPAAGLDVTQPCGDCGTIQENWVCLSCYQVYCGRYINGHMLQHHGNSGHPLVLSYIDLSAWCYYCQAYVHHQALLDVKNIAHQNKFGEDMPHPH
UniProt Q8N9F7, sequence (Q8N9F7 whole entry, looked up): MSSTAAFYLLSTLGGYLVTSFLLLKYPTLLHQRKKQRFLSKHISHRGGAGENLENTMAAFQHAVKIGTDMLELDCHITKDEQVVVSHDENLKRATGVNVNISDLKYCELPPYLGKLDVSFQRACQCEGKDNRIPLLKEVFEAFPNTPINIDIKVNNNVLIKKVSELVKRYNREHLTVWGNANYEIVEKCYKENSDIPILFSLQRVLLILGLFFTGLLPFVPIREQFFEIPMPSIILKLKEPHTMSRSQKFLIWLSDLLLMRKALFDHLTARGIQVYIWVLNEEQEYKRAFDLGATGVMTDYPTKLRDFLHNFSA
UniProt P30519, sequence (P30519 whole entry, looked up): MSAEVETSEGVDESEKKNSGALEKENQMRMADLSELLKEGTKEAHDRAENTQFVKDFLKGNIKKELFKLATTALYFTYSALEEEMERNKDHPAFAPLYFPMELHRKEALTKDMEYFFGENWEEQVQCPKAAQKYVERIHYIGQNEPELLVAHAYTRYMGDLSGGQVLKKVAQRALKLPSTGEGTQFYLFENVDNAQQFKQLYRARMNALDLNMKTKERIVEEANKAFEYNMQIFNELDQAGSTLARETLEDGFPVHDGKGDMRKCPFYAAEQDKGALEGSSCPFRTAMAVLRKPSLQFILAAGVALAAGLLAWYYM
UniProt P0CL80, sequence (P0CL80 whole entry, looked up): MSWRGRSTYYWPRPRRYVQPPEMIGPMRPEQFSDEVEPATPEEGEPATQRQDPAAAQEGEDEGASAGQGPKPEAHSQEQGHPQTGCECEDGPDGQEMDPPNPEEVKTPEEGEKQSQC
UniProt Q5SSJ5, sequence (Q5SSJ5 whole entry, looked up): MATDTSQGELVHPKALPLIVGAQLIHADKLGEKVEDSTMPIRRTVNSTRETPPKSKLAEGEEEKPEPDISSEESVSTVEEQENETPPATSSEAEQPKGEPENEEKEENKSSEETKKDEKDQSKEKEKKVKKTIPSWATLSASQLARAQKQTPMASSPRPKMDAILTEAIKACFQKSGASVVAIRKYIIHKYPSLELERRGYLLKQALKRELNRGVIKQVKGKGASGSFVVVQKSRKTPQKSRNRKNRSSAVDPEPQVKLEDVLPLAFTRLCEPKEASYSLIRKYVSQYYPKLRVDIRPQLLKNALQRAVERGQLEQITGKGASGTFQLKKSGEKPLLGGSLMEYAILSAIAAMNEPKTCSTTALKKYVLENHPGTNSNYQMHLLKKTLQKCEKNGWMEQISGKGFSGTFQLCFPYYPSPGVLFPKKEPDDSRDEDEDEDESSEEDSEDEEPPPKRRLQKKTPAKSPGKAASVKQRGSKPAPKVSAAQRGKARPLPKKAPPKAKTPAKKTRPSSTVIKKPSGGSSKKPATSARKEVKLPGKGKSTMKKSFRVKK
UniProt Q14527, sequence (Q14527 whole entry, looked up): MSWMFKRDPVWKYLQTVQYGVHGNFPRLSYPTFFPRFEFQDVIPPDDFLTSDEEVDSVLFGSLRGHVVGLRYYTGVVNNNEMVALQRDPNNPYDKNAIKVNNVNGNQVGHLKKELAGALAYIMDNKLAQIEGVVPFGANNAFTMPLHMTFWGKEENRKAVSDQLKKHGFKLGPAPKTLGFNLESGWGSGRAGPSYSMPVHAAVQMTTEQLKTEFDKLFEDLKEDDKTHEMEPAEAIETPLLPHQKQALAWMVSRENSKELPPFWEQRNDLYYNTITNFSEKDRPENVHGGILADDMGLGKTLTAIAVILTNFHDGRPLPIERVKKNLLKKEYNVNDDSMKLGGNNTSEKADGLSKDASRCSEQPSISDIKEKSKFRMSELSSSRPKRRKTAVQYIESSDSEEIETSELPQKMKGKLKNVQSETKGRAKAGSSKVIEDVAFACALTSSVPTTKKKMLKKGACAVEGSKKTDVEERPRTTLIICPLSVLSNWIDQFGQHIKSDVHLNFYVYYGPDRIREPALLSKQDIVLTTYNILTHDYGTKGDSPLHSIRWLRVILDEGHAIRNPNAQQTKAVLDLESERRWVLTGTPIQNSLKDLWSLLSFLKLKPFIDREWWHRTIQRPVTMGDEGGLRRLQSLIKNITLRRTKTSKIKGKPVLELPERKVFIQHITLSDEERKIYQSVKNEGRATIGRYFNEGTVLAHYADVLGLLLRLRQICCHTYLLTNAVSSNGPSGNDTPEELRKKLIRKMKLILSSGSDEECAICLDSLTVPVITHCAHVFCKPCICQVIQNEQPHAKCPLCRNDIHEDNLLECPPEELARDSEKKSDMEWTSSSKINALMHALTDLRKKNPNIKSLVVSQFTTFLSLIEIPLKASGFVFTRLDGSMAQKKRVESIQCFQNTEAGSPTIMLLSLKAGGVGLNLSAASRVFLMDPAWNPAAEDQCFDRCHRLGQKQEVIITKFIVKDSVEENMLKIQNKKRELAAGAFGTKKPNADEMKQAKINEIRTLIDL
UniProt P07910, sequence (P07910 whole entry, looked up): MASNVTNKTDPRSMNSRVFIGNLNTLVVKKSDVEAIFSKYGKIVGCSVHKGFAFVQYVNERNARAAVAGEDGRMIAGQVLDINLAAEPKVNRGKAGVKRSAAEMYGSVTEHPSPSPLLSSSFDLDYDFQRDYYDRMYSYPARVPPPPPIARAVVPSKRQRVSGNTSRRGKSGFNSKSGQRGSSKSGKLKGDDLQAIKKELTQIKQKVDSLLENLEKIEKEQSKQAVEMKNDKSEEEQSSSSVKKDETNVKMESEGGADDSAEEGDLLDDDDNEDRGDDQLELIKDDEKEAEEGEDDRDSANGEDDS

Row | Target | log2 fold change [1] | log2 fold change (volasertib) | log2 fold change [2] | log2 fold change (epoxomicin) | log2 fold change [3] | log2 fold change [4] | log2 fold change [5] | log2 fold change (rosiglitazone) | log2 fold change [6] | log2 fold change [7] | log2 fold change (saracatinib) | log2 fold change (sotrastaurin) | log2 fold change (alvocidib) | log2 fold change (Tubastatin A) | log2 fold change [8] | log2 fold change (defactinib) | log2 fold change (rucaparib) | log2 fold change [9] | log2 fold change (encorafenib) | log2 fold change [10]
1 | GALNT4 (UniProt Q8N4A0) | -0.062 | -0.334 (active) | -0.032 | -0.041 | -0.032 | -0.031 | 0.007 | 0.051 | -0.007 | -0.367 (active) | -0.088 | -0.029 | -0.033 | 0.046 | -0.063 | 0.016 | -0.079 | -0.138 | 0.04 | -0.013
2 | HNRNPC isoform 2 (UniProt P07910) | 0.238 | 0.276 | 0.017 | -0.423 | -0.19 | 0.147 | -0.151 | -0.129 | 0.467 | -0.067 | -0.067 | -0.035 | 0.04 | 0.219 | 0.033 | 0.054 | 0.392 | 0.115 | 0.148 | 0.071
3 | HMOX2 (UniProt P30519) | -0.015 | -0.251 (active) | 0.074 | 0.009 | -0.054 | -0.069 | 0.008 | 0.012 | 0.011 | 0.054 | -0.071 | -0.04 | -0.06 | 0.004 | 0.03 | -0.049 | 0.036 | 0.15 | 0.081 | -0.038
4 | GAGE12F (UniProt P0CL80) | 0.037 | 0.069 | -0.033 | 0.034 | -0.039 | -0.058 | -0.095 | 0.002 | -0.049 | -0.234 | 0.007 | 0.053 | 0.052 | 0.009 | -0.081 | 0.095 | 0.033 | -0.051 | -0.031 | -0.02
5 | HPCAL1 (UniProt P37235) | -0.076 | -0.065 | -0.028 | 0.048 | 0.003 | 0.039 | 0.019 | 0.005 | -0.029 | -0.032 | 0.011 | 0.017 | -0.004 | -0.085 | 0.048 | -0.008 | 0.013 | -0.107 | -0.014 | -0.025
6 | GDPD1 (UniProt Q8N9F7) | 0.069 | 0.049 | -0.019 | 0.017 | -0.015 | -0.188 | 0.004 | 0.083 | -0.132 | 0.092 | 0.505 (active) | 0.21 | -0.058 | 0.019 | -0.017 | -0.087 | -0.07 | 0.042 | -0.051 | -0.041
7 | GPKOW (UniProt Q92917) | -0.056 | -0.217 | 0.101 | -0.021 | -0.063 | -0.049 | 0.039 | 0.045 | 0.022 | -0.248 | -0.03 | -0.031 | -0.188 | 0.033 | -0.107 | -0.178 | -0.036 | 0.069 | 0.034 | -0.032
8 | FUCA1 (UniProt P04066) | -1.33 (active) | -1.73 (active) | -0.061 | -0.03 | 0.007 | -0.006 | -0.025 | -0.008 | -0.017 | -0.141 | 0.038 | -0.048 | 0.059 | -0.035 | -0.015 | -0.032 | -0.186 | 0.023 | 0 | 0.014
9 | HLTF (UniProt Q14527) | -0.063 | -0.178 | 0.017 | 0.158 | -0.025 | -0.113 | 0.056 | 0.025 | -0.009 | 0.201 | -0.012 | 0.019 | -0.036 | 0.081 | -0.03 | -0.122 | -0.033 | -0.074 | -0.195 | -0.027
10 | GHDC (UniProt Q8N2G8) | -0.075 | -0.053 | -0.063 | -0.021 | 0.011 | -0.024 | 0.009 | 0.008 | -0.053 | -0.041 | 0.003 | 0.085 | -0.029 | -0.032 | 0.014 | -0.033 | 0.006 | -0.007 | 0.001 | 0.02
11 | FBXO42 (UniProt Q6P3S6) | 0.093 | 0.011 | 0.028 | 0.056 | -0.031 | 0.002 | -0.019 | 0.027 | 0.032 | 0.021 | -0.032 | 0.051 | -0.107 | 0 | -0.067 | -0.165 | -0.073 | 0.139 | 0.03 | 0.012
12 | GLUD2 (UniProt P49448) | 0.13 | 0.252 | 0.068 | -0.07 | 0.034 | -0.219 | 0.021 | 0.002 | -0.022 | 0.071 | 0.305 (active) | 0.056 | -0.017 | -0.016 | 0.051 | 0.008 | 0.003 | 0.178 | -0.117 | -0.042
13 | FBXO3 (UniProt Q9UK99) | 0.041 | 0.042 | 0.052 | 0.007 | 0.001 | -0.074 | -0.03 | 0.045 | 0.023 | -0.038 | 0.029 | 0.049 | -0.048 | 0.157 | -0.051 | 0.072 | 0.016 | -0.076 | 0.018 | -0.005
14 | HDAC6 (UniProt Q9UBN7) | 0.013 | 0.005 | 0.014 | -0.069 | -0.074 | -0.157 | 0.068 | -0.065 | 0.058 | -0.04 | -0.067 | -0.013 | -0.009 | 1.01 (active) | -0.037 | -0.028 | -0.028 | 0.09 | -0.135 | -0.014
15 | GALC (UniProt P54803) | -0.275 (active) | -0.959 (active) | -0.009 | 0.042 | 0.012 | 0.096 | 0.01 | -0.006 | -0.011 | -0.403 (active) | 0.033 | 0.047 | -0.03 | -0.028 | -0.003 | 0.017 | -0.091 | -0.015 | 0.024 | -0.005
16 | HP1BP3 (UniProt Q5SSJ5) | 0.122 | 0.054 | -0.11 | -0.016 | -0.015 | 0.013 | 0.046 | -0.037 | 0.126 | 0.038 | -0.045 | -0.071 | 0.039 | 0.06 | -0.045 | 0.227 | -0.041 | -0.001 | 0.075 | -0.098
